Screens from PubChem.
Vif inh: HIV Vif inhibition | HEK293T cells, Vif self-association by quenched fluorescence, imaging, 24 h | inhibition, % at 7.49 µM | hit rate 0.35% among 340,000 | AID 602346; in the data active = inhibition above about 50%, passing the limit was not always enough; inconclusive = no clear call, values can overlap the other calls; inactive = below about 31%
MITF act: MITF TRPM1 promoter activation in melanoma cells. SK-MEL-5 TRPM1-promoter luciferase, 24 h; % of positive control, neutral wells = 0. activation, % at 12.5 µM. hit rate 0.75% among 300,000. AID 588334;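 active = mean activation of at least 80% with every replicate also reaching 80%; inconclusive = mean reaches 80% but some replicate falls short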;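 also: 0% = neutral control wells and 100% = parthenolide positive control wells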
Glyco luc inh: N-linked glycosylation inhibition; D54 ERlucT glycosylation luciferase reporter, 24 h; percent of 100 nM tunicamycin response; reporter increase, % at 12.5 µM; hit rate 0.23% among 360,000;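 active = mean luciferase reporter signal, scaled so untreated is 0 and the glycosylation-blocking control 100, at or above a set limit in every replicate; inconclusive = mean reaches the limit but not every replicate does; inactive = mean below the limit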;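 also: luciferase carries N-glycosylation sites so blocking glycosylation raises the light; 0% = median of neutral control wells and 100% = median of 100 nM tunicamycin wells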
esBAF inh: blocks esBAF chromatin remodeling in mouse ES cells; reporter increase, % at 12.5 µM; AID 602393; Bmi1-luciferase knock-in reporter, 24 h; 100% = twice the neutral-well signal; hit rate 2% among 350,000; in the data active = activation above about 40%; inconclusive = no clear call, values can overlap the other calls;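 also: 0% = median of the plate's neutral control wells and 100% = double that signal; a rise in the Bmi1 reporter signal indicates esBAF inhibition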
Wnt bcat act: Wnt/beta-catenin pathway activation; Wnt/beta-catenin reporter cell assay, activator, plate reader; activation, % at 9.35 µM; hit rate 1.2% among 300,000; in the data active = activation above about 30%, passing the limit was not always enough; inconclusive = no clear call, values can overlap the other calls;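 also: 0% = neutral control wells and 100% = positive control wells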
PfHsp90 set2: growth inhibition of yeast expressing Plasmodium Hsp90; S. cerevisiae expressing PfHsp90, BacTiter-Glo ATP, 48 h; yeast lacking PDR1 and PDR3 efflux regulators; inhibition, % at 9.4 µM; hit rate 0.32% among 310,000; AID 504621;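 active = every replicate shows inhibition above about 80%, whatever the replicate mean, limit read from the data; inconclusive = mean inhibition reaches the set limit but some replicate falls short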;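 also: 0% = DMSO neutral controls and 100% = 20 µM radicicol positive controls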
Numbers without * were called inactive. An excerpt weighted towards active compounds, which were near 3% of everything screened.

Screening O=C(COc1ncnc2cc(Cl)ccc12)c1ccccc1 returned Vif inh -2, MITF act 31, Glyco luc inh 1, esBAF inh 71*, Wnt bcat act -1 and PfHsp90 set2 9.
For c1cncc(CNc2cccc(-c3nc4ccccc4[nH]3)c2)c1 the results were Vif inh -1, MITF act 58, Glyco luc inh -2, Wnt bcat act 50* and PfHsp90 set2 18.
For O=C(Nc1ccc(Cl)cc1)N1C[C@@H]2[C@H](c3ccccc31)[C@@H](CO)N2C(=O)c1ccccn1 the results were esBAF inh 8.
Screening O=C(CSc1nccn1Cc1ccco1)Nc1ccccc1F returned Vif inh -4, MITF act 23, Glyco luc inh 0, esBAF inh 15, Wnt bcat act 3 and PfHsp90 set2 -11.
For CC(=O)Nc1ccc(S(=O)(=O)Nc2nc3ccccc3nc2Sc2nncn2C)cc1 the results were Vif inh 1, MITF act -8, Glyco luc inh -1, esBAF inh 44*, Wnt bcat act 14 and PfHsp90 set2 -9.
Cc1ccc(-c2nc(NCc3ccco3)n(C(=O)c3ccco3)n2)cc1 was read as Vif inh -14, MITF act 60, Glyco luc inh 1, esBAF inh 60*, Wnt bcat act 15 and PfHsp90 set2 25.
CCOC(=O)c1sc(=NC(=O)c2ccccc2Br)n(C)c1C was read as Vif inh -3, MITF act inconclusive, Glyco luc inh -4, esBAF inh 58*, Wnt bcat act 32* and PfHsp90 set2 10.
Screening NCC(=O)NCC(=O)OCc1ccccc1 returned Vif inh 8, MITF act 7, Glyco luc inh -1, Wnt bcat act -1 and PfHsp90 set2 10.
For CCOC(=O)Oc1ccc2c(=O)c(Oc3cccc(C)c3)coc2c1 the results were Vif inh 2, MITF act 26, Glyco luc inh 4, esBAF inh inconclusive and Wnt bcat act 18.
`CCOCCCNC(=O)c1cccc(OC2CCN(S(C)(=O)=O)CC2)c1` gave Vif inh -1, Glyco luc inh 0, esBAF inh 67*, Wnt bcat act 13 and PfHsp90 set2 -10.
For COc1ccc(NC(=O)N[C@@H]2CC[C@@H](CC(=O)NC3CCCCC3)O[C@@H]2CO)cc1 the results were esBAF inh 2.
CCOC(=O)/C(=C\Nc1ccc(OCc2ccccc2)cc1)NC(=O)c1ccccc1 was read as Wnt bcat act -2.
For COc1cccc(-c2cc3nc(NCc4cccnc4)n(C)c(=O)c3s2)c1 the results were Vif inh -25, Glyco luc inh -3, esBAF inh 46* and Wnt bcat act 0.
Cc1ccc(-n2nc(C)c(NC(=O)CCl)c2C)cc1 was read as Vif inh -6, MITF act 12, Glyco luc inh 55*, esBAF inh -13 and PfHsp90 set2 2.
Screening N/C(=N\OC(=O)c1ccc(Br)cc1)c1ccccc1 returned Vif inh 13, MITF act 70, Glyco luc inh -14 and esBAF inh -47.
Screening O=C(NCC(=O)N1CCCCC1)c1sc2ccccc2c1Cl returned Vif inh -7, MITF act 114*, Glyco luc inh -3, esBAF inh 15, Wnt bcat act 45* and PfHsp90 set2 -3.
Screening NC(=O)c1c(NC(=O)c2cccs2)sc2c1CCCCCC2 returned Vif inh -4, MITF act 118*, Glyco luc inh 0, esBAF inh 105* and PfHsp90 set2 -45.
For C[C@H](O)C#Cc1ccc([C@@H]2[C@H](CO)N3CCCCN(S(=O)(=O)Cc4ccccc4)C[C@@H]23)cc1 the results were esBAF inh 11.
Cc1cc(C(=O)CSc2nc3ccccc3o2)c(C)n1C1CC1 was read as Vif inh 24, Glyco luc inh -2 and esBAF inh 36.
`COc1ccc(NC(=O)/C=C/c2cccc(F)c2)cn1` gave Vif inh 1, MITF act 31, Glyco luc inh -2, Wnt bcat act 36* and PfHsp90 set2 -17.
Screening CC(C)(C)c1ccc(NC(=S)NCc2cccs2)cc1 returned Vif inh -4, MITF act 36, Glyco luc inh -1, esBAF inh 44* and PfHsp90 set2 8.
Screening CC(Sc1ccccc1)C(=O)NCCc1ccccc1 (stereo not given) returned Vif inh -4, Glyco luc inh 0, esBAF inh 63*, Wnt bcat act 5 and PfHsp90 set2 -10.
Screening O=C(O)COCc1nc2ccccc2s1 returned Vif inh 5, MITF act 13, Glyco luc inh 1, esBAF inh -10, Wnt bcat act 0 and PfHsp90 set2 3.
Screening COc1ccccc1N1C(=O)c2cccc3c(N(C)CCO)ccc(c23)C1=O returned Vif inh 80*, MITF act 1, Glyco luc inh 1, esBAF inh -3, Wnt bcat act 0 and PfHsp90 set2 0.
Screening Cc1noc(C)c1NC(=O)Nc1cccc2c1O[C@@H](CN(C)Cc1ccc(-c3ccccc3)cc1)[C@H](C)CN([C@H](C)CO)C2=O returned esBAF inh -1.
Screening COC(=O)c1c(NS(=O)(=O)c2ccc(C)cc2)sc2c1CCC(C)C2 (stereo not given) returned Vif inh -1, MITF act 2, Glyco luc inh -1, esBAF inh -6, Wnt bcat act 0 and PfHsp90 set2 -20.
Screening CSc1nc(-c2ccc(Cl)cc2)nn1S(=O)(=O)c1ccccc1 returned Vif inh -5, MITF act 76, Glyco luc inh 1, esBAF inh inconclusive and PfHsp90 set2 7.
`CC(=O)COc1ccc(-c2csnn2)cc1` gave Vif inh -2, MITF act 37, Glyco luc inh -1, Wnt bcat act 10 and PfHsp90 set2 7.
`O=C(CCCC(=O)N(CC(=O)NC1CCCCC1)c1ccc(F)cc1)Nc1ccccn1` gave Vif inh -3, MITF act 2, Glyco luc inh 1, esBAF inh 1, Wnt bcat act -2 and PfHsp90 set2 -2.
For OCCOCCn1c(C2CCCN2c2nc(-c3ccc(F)cc3)cs2)nc2cc(C(F)(F)F)ccc21 (stereo not given) the results were MITF act -17, Glyco luc inh -16, esBAF inh 4, Wnt bcat act -7 and PfHsp90 set2 108*.
For COc1ccc(N2C(=O)NC3CC2(C)Oc2ccc(Br)cc23)cc1OC (stereo not given) the results were MITF act 9, Glyco luc inh 2, esBAF inh -8 and PfHsp90 set2 12.
